Measurements as given in ChEMBL document CHEMBL4296182, “CO-ADD screening of NIH NCI Diversity Set V”.
For part of these data: Entries with a potency or affinity are not part of this list.

Assays:
Staphylococcus aureus = experiment: Antibacterial activity against Staphylococcus aureus MRSA ATCC 43300 (CO-ADD:GP_020); MIC in CAMBH media using NBS plates, by Resazurin F(560/590); type: functional; settings: Concentration 20 uM, ASSAY_TEST Inhibition of Bacterial Growth, detection method Resazurin, Fluorescence (ex560/em590), MEDIA CAMHB, plate type 384well, CORNING #3640, time 18 hr
Acinetobacter baumannii = experiment: Antibacterial activity against Acinetobacter baumannii ATCC 19606 (CO-ADD:GN_034); MIC in CAMBH media using NBS plates, by Resazurin F(560/590); type: functional; settings: Concentration 20 uM, ASSAY_TEST Inhibition of Bacterial Growth, detection method Resazurin, Fluorescence (ex560/em590), MEDIA CAMHB, plate type 384well, CORNING #3640, time 18 hr
Escherichia coli = experiment: Antibacterial activity against Escherichia coli ATCC 25922 (CO-ADD:GN_001); MIC in CAMBH media using NBS plates, by Resazurin F(560/590); type: functional; settings: Concentration 20 uM, ASSAY_TEST Inhibition of Bacterial Growth, detection method Resazurin, Fluorescence (ex560/em590), MEDIA CAMHB, plate type 384well, CORNING #3640, time 18 hr
Klebsiella pneumoniae = settings: Concentration 20 uM; ASSAY_TEST Inhibition of Bacterial Growth; detection method Absorption (OD600); MEDIA CAMHB; plate type 384well; NBS; CORNING #3640; time 18 hr
Candida albicans = settings: 20 µM
Cryptococcus neoformans = settings: Concentration 20 uM; ASSAY_TEST Inhibition of Fungal Growth; detection method Resazurin; Absorption (OD600-OD570); plate type 384well; NBS; CORNING #3640

SMILES | Inhibition (Staphylococcus aureus) [%] | Inhibition (Acinetobacter baumannii) [%] | Inhibition (Escherichia coli) [%] | Inhibition (Klebsiella pneumoniae) [%] | Inhibition (Candida albicans) [%] | Inhibition (Cryptococcus neoformans) [%]
CCCCn1cnc2c(S)nc(N)nc21 | 6.68 | -8.46 | -1.37 | 7.23 | 1.37 | -12.06
CCOC(=O)C(=O)Cc1cccnn1 | 12.36 | -7.97 | 16.74 | 15.16 | 9.85 | -1.54
CCOC(CNCc1cc(C)c2[nH]c3ccccc3c2c1C)OCC | 11.65 | -1.22 | 3.76 | 8.4 | 1.3 | -11.65
O=C1c2ccccc2C(=O)c2[nH]cnc21 | -4.2 | -6.06 | -19.22 | 13.37 | 6.65 | 21.89
Cn1ncc2c(Nc3cccc(Cl)c3)nc(Nc3cccc(Cl)c3)nc21 | 15.88 | -2.31 | 4.26 | 11.58 | -1.22 | -11.25
N#CCS(=O)(=O)c1cccc[n+]1[O-] | 7.02 | -20.49 | 18.56 | 15.26 | 4.91 | -4.09
Cn1ncc2c(O)nc(N)nc21 | 6 | -7.72 | 12.24 | 14.42 | -0.53 | 20.28
C/C(=N\NC(N)=O)c1ccc(Cl)c(-n2cccc2)c1 | 16.93 | -8.65 | 6.19 | 13.36 | 4.13 | -10.07
CC(C)c1cc(C(F)(F)F)nc(NNc2nc(C(C)C)cc(C(F)(F)F)n2)n1 | 18.88 | -11.48 | 9.37 | 26.13 | 9.95 | -5.35
c1ccc(Nc2cccc3c(Nc4ccccc4)cccc23)cc1 | -4.86 | -14.93 | 9.5 | 12.7 | -0.47 | -1.96
Cc1nc2nc(C(F)(F)F)[nH]c2nc1C | 10.93 | 9.55 | -5.58 | 7.77 | 3.03 | -5.2
Oc1nc2ccccc2n1C1=CCNCC1 | -11.2 | -15.97 | 0.33 | 8.73 | 2.14 | -5.4
CCOC(=O)/C(=N\O)C1=CSC2=NNC(C)(C)N12 | 3.63 | -13.67 | 6.92 | 9.3 | 5.91 | -6.65
CCCCSc1nc(O)cc(C(=O)O)n1 | 3.28 | -12.23 | 5.2 | 7.02 | 2.48 | -8.23
CCCCCOc1ccc(N2C(=O)C(C)CNC2=S)cc1 (stereo unspecified) | 15.96 | 8.82 | 2.34 | 9.59 | -1.3 | -8.51
CCOC(=O)Nc1cc2c(c(N)n1)N=C(c1ccccc1)CN2 | 13.64 | 2.33 | 8.87 | 5.47 | 5.55 | -8.89
COc1ccccc1NC(=O)c1cc2ccccc2cc1O | 12.35 | 5.68 | 6.98 | 12.44 | -0.94 | -6.93
CCOC(=O)Nc1ccc2nc(N3CCCCCC3)sc2c1 | 14.81 | 14.56 | 8.66 | 9.37 | 0.84 | -12.19
Cc1cc(N2CCN(C)CC2)n2nc(-c3ccc(Cl)cc3)nc2n1 | 10.15 | 8.53 | 12.12 | 20.83 | 5.91 | -6.75
Cc1nc(N)nc(Cl)c1CCC1OCCO1 | 7.04 | -8.91 | 8.75 | 6.29 | 2.66 | -6.74
NNC(=O)CNc1cccc(Br)c1 | 11.03 | 1.39 | 7.55 | 8.17 | 1.56 | -4.46
Cc1ccc(C#CC(C)(O)C(C)(C)C)cn1 (stereo unspecified) | 4.47 | 10.01 | 1.4 | 18.58 | 7.24 | -1.46
COc1cccc(NC(S)=Nc2ccc(O)cc2)c1 | -0.11 | -11.24 | 8.79 | 5.3 | 8.24 | -9.84
CCCCNc1cc(Cl)nc(N)n1 | 19.23 | -9.43 | 4.85 | 9.91 | 0.7 | -8.27
O=C1CCC(c2ccccc2)(c2ccccc2)CC1 | -6.5 | -6.38 | 1.3 | -0.79 | -1.35 | -9.68
Cn1cnc([N+](=O)[O-])c1Sc1nnc(-c2cccnc2)n1C | 12.02 | 15.57 | -1.31 | 17.06 | 6.51 | -6.62

SMILES | Inhibition (Staphylococcus aureus) [%] | Inhibition (Acinetobacter baumannii) [%] | Inhibition (Escherichia coli) [%] | Inhibition (Klebsiella pneumoniae) [%] | Inhibition (Candida albicans) [%] | Inhibition (Cryptococcus neoformans) [%]
C#CCSc1nnnn1-c1ccc(Br)c(C)c1 | 21.42 | 5.77 | 6.7 | 10.23 | 1.42 | -16.38
NC(=O)c1ncn2c(=O)n(CCCl)nnc12 [MITOZOLOMIDE] | -4.1 | 10.43 | 3.54 | 6.17 | 2.26 | -10.87
CCOC(=O)c1nnsc1-c1ccc(-c2snnc2C(=O)OCC)cc1 | 4.36 | 3.04 | -11.2 | 29.27 | 6.68 | -3.34
O=C(O)CCC1(c2ccccc2)NC(=O)NC1=O (stereo unspecified) | 11.61 | -12.39 | 7.41 | 2.37 | -1.18 | -9.46
Cc1n[nH]c2c([N+](=O)[O-])c(=O)[nH]c(=O)n12 | 3.86 | -12.95 | 12.3 | 7.43 | 0.29 | -13.65
Nc1nc(N)c(/N=N/c2ccc(C(=O)O)cc2)c(N)n1 | 20.24 | -14.9 | 9.92 | 6.15 | 7.35 | -10.91
NC(=O)c1ccc(/N=N/c2c(O)c3ccccc3[nH]c2=O)cc1 | 1.45 | 0.09 | 1.38 | 17.01 | 24 | -1.63
CCNc1nc(NC(C)C)nc(-c2ccncc2)n1 | 6.99 | -1.34 | 9.95 | 10 | 1.8 | -10.92
CC(C)CNC(=O)/C=C\C(=O)O | -0.87 | -6.9 | -14.17 | 9.3 | 3.69 | 32.61
CCOc1nc(OCC)c2cnn(C)c2n1 | 17.13 | -11.25 | 5.79 | 6.34 | 3.82 | -3.08
CCOC(=O)c1[nH]c(CO)c(C(=O)OCC)c1C | 12.97 | 11.05 | 2.06 | 19.54 | 9.36 | -4.6
O=c1n(CC2CO2)c(=O)n(CC2CO2)c(=O)n1CC1CO1 (stereo unspecified) [TEROXIRONE] | 0.12 | -10.62 | 4.44 | 8.68 | 3.23 | -12.57
COC1OC(CO)C(N=C(C)C)C1O (stereo unspecified) | -11.36 | -14 | 0.14 | 2.78 | 0.83 | -10.33
Cc1nc(C(N)=O)nc2ccccc12 | 17.26 | -10.29 | 6.82 | 15.63 | 0.61 | 1.62
Cc1nc2ccccc2nc1N1CCCC1 | 12.43 | -3.73 | 4.2 | 6.96 | 2.02 | -9.29
C1CCCC(NC2=NCCO2)CCC1 | -8.35 | -11.54 | -9.72 | 4.38 | -2.21 | -3.14
NC(=N\c1ccc(N)cc1)/C(N)=N/c1ccc(N)cc1 | -1.65 | -17.09 | 7.03 | 7.69 | 0.22 | -12.28
CCOC(=O)C1=C(N)N=C(N)C1=Nc1ccc(OC)cc1 | 10.45 | -11.35 | 6.73 | 4.94 | -1.95 | -7.84
CN(C)C(=O)OCC1COc2ccccc2O1 (stereo unspecified) | 14.89 | -13.85 | 7.79 | 12.42 | -0.21 | -9.62
CN(C)CCCn1c2c3ccccc3ccc2c2oc(=O)c3ccccc3c21.Cl | 14.28 | -7.18 | 12.65 | 11.13 | 0.85 | -2.35
Cn1c(CO)cnc1-c1ccccc1 | 2.4 | 0.07 | -8.68 | 2.59 | 2.13 | -3.98
Nc1ccccc1-n1nc2ccc3ccccc3c2n1 | -2.24 | -24.16 | 7.22 | 6.99 | 3.16 | -10.55
Nc1n[nH]c(CO)n1.O=C(O)CO | 4.42 | -8.74 | 3.45 | 8.84 | 0.2 | -5.13
CCOC(=O)C1C(=O)C(=O)N(C(C)C)C1C(=O)OCC (stereo unspecified) | 9.9 | 14.67 | -8.18 | 12.15 | 4.37 | 17.48
C/C(=N\O)C1CC(CC(=O)O)C1(C)C (stereo unspecified) | -0.7 | -12.7 | 4.91 | 2.97 | 2.15 | -5.7
